From PubChem
JMJD2A Tudor inh: blocks the human JMJD2A Tudor domain. AlphaScreen JMJD2A-Tudor / H3K4me3 peptide binding. O75164. actives 4.4% (n = 390,000). AID 504339. Potency, µM (top dose mostly 114 µM), hits mostly inhibitors; further: nearly all actives have a fitted effect of over 50% in size
HP1b binding inh: blocks HP1-beta chromodomain binding to methylated histone tails | P83916 | AlphaScreen HP1-beta / biotin-H3K9me3 peptide binding | Potency, µM (top dose mostly 114 µM), usual class: inhibitors | actives 0.56% (n = 390,000); further: nearly all actives have a fitted effect of over 70% in size
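HP1-beta protein (50 nM final) preincubated 30 min at room temperature with biotinylated H3(1-18)K9me3 peptide (50 nM) in PBS pH 7.4, 0.01% Tween-20, then compound added for 30 min. AlphaScreen streptavidin donor/nickel chelate acceptor beads (10 ug/mL final), 30 min dark, luminescence read.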
G9a inh: blocks human histone lysine methyltransferase G9a | actives 8.8% (n = 350,000) | G9a H3K9 monomethylation, AlphaScreen, 2 h | Potency, µM (highest dose often 102 µM), hits mostly inhibitors | Q96KQ7; further: nearly all actives have a fitted effect of over 75% in size
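Using a bead-based AlphaScreen, monomethylated H3K9 product from 2 h room-temperature reactions (G9a 20 nM, peptide 500 nM, SAM 20 uM) was detected with 0.5 ug/mL rabbit anti-H3K9me1 antibody.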
BAZ2B inh: BAZ2B (human) inhibition; Q9UIF8; Potency, µM (doses to about 114 µM), actives largely listed as inhibitors; AlphaScreen BAZ2B-H3K14Ac peptide displacement; actives 4.4% (n = 360,000); AID 504333; further: nearly all actives have a fitted effect of over 60% in size
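Inhibition is scored as reduced AlphaScreen emission. The BAZ2B/b-H3(5-23)K14Ac complex (50 nM each) in PBS pH 7.4, 0.01% Tween-20 meets compound (up to 110 uM) for 30 min at RT before bead addition.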
Sfp inh: Sfp phosphopantetheinyl transferase inhibition; actives 3.5% (n = 310,000); Potency, µM, most hits filed as inhibitors; Biochemical Sfp PPTase activity, qHTS;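 further: the enzyme is Sfp with the accession as filed and its product quenches rhodamine fluorescence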
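Compounds were incubated with enzyme (final 15 nM) for 15 min at room temperature before substrate addition started the reaction. Fluorescence at 525 nm excitation, 598 nm emission was recorded immediately and after 30 minutes.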
L3MBTL1 inh: blocks human L3MBTL1; Q9Y468; AlphaScreen L3MBTL1–H3K9me1 peptide binding; Potency, µM (titrated, usually from 57.1 µM), hits mostly inhibitors; actives 0.66% (n = 230,000); AID 485360; further: nearly all actives have a fitted effect of over 60% in size
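L3MBTL1 (50 nM) pre-complexed 30 min with biotinylated H3(1-15)K9me1 peptide (75 nM), then compounds added for 30 min at room temperature; AlphaScreen streptavidin donor/nickel chelate acceptor beads (10 ug/mL final) read after 30 min dark incubation.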
Of the large screens only hits and unclear results are named; the others gave an inactive call. Rows were chosen to be rich in hits. Some 12% of all compounds tested hit in one or more screens of this group. The call rests on the fitted dose curve; in most records, active means well fitted curve in the direction sought with a large enough effect; inconclusive means small, poorly fitted or top-dose-only effect, or another doubt; inactive means no such curve, though single readings can be large; an effect the other way counts as inactive or inconclusive.

CCCC(C)NCC(=O)Nc1ccccc1-c1ccccc1 (stereo not given)	JMJD2A Tudor inh 1.1µM, HP1b binding inh inconclusive, G9a inh inconclusive, BAZ2B inh inconclusive (no result: L3MBTL1 inh)
CCOc1cc(N2CCOCC2)c(OCC)cc1NC(C)C(=O)N1CCC(C)CC1 (stereo not given)	JMJD2A Tudor inh inconclusive, G9a inh 40µM
COc1cccc(-n2c(=S)sc3c(=O)n(-c4ccccc4OC)c(=S)[nH]c32)c1	JMJD2A Tudor inh inconclusive, G9a inh inconclusive, BAZ2B inh inconclusive (no result: L3MBTL1 inh)
Cc1ccc(S(=O)(=O)N2CCN(C(C)CC(=O)O)CC2)cc1 (stereo not given)	JMJD2A Tudor inh 5.62µM, HP1b binding inh inconclusive, G9a inh 28.2µM, BAZ2B inh 50.1µM, Sfp inh inconclusive
Cc1ccc(C)c(NC(=O)CSc2nnc(CNC(=O)c3ccccc3)n2-c2ccccc2)c1	none (no result: Sfp inh, L3MBTL1 inh)
Fc1ccc(CNc2cc(-c3ccccc3)nc3nncn23)cc1	none (no result: Sfp inh, L3MBTL1 inh)
